Compound activity as filed in PubChem.
CRE-bla Fsk – CRE-bla signaling modulation under forskolin stimulation; CHO CRE-bla reporter (cAMP response element driving beta-lactamase), forskolin EC10, beta-lactamase ratio; Potency, µM (doses to about 38.2 µM), for inactives: at the top dose activity change, negative = inhibition, usual class: activators; hit rate 2.5% among 71,000; AID 662; active = well fitted activation curve with a large enough effect in the signal ratio, with a control signal flat, not every such curve was filed as active; inconclusive = small, poorly fitted or top-dose-only effect, or effect the other way, or a change in a side signal; the % refers to the signal ratio; also: % of control where 0% means no effect
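Modulation of forskolin signalling: compounds in titration series added with EC10 NKH 477 to CHO cells carrying a CRE-driven beta-lactamase reporter, 3 h, 37C. CCF4 FRET ratio (460/530 nm, ex 405 nm) gives %activity and AC50.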
ERK AVP inh – vasopressin-driven ERK pathway inhibition | Potency, µM (titrated, usually from 57.5 µM), for the others: at the top dose activity, negative = inhibition, usual class: inhibitors | HEK293-V1b, vasopressin-stimulated pERK AlphaScreen | hit rate 0.99% among 72,000 | AID 995; also: % is scaled to controls: 0 for no effect and ±100 for the full control effect; nearly all actives have a fitted effect of over 55% in size
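HEK293 cells stably expressing V1b receptor, preincubated 30 min at 37 °C with compound, then stimulated 5 min with 25 nM vasopressin. Phospho-ERK by AlphaScreen SureFire after 5 h RT; normalized to DMSO and vasopressin; AC50 by Hill fit.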
HEK293 cAMP ctrl – counter-screen for TSHR agonists: cAMP increase in parental HEK293. parental HEK293 CNG cAMP sensor, membrane potential fluorescence. Potency, µM (top dose mostly 57.1 µM), without a hit: top-dose activation, usual class: activators. hit rate 2.5% among 73,000. AID 938; also: % of control where 0% means no effect; nearly all actives have a fitted effect of over 55% in size
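Parental HEK 293 cells stably expressing a cAMP-gated CNG channel were loaded with membrane potential dye containing 100 uM RO 20-1724 for 60 min. Compound added for 30 min; depolarization read as fluorescence intensity at 590 nm.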
Tau filament bind – binders of human tau filaments; P10636; recombinant tau filaments, thioflavin S fluorescence, 15 h; filaments grown with octadecylsulfate alongside compound; Potency, µM (series often up to 57.1 µM), without a hit: top-dose activity change, negative = inhibition; hit rate 2% among 71,000; AID 596;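 also: % is scaled to controls: 0 for no effect and ±100 for the full control effect; actives lower thioflavin S fluorescence by blocking filaments or displacing dye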
Target sequence (P10636 whole entry, looked up): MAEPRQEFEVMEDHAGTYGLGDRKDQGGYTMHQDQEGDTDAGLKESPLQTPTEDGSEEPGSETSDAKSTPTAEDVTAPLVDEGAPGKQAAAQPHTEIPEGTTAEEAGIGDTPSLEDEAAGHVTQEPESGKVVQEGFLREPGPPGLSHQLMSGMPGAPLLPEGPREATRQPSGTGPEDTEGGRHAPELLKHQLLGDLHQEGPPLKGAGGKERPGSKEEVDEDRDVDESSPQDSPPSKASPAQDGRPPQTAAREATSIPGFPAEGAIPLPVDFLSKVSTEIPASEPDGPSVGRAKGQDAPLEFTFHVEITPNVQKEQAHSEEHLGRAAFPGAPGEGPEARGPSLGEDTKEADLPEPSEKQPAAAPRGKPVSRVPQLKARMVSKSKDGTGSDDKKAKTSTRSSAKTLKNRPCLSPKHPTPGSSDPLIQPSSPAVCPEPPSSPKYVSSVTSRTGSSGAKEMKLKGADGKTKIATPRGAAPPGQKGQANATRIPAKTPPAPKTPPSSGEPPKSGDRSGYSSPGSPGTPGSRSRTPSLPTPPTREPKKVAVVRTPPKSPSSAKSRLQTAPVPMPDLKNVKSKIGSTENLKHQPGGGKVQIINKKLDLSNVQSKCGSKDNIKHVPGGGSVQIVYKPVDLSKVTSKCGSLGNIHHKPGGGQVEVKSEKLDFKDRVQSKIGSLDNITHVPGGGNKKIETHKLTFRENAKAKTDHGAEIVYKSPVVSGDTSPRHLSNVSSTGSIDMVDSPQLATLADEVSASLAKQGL
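Thioflavine S fluorescence (ex 450, em 510 nm) reports filaments formed from 1 uM human tau plus 30 uM ODS over 15 h at 37 C (10 mM HEPES pH 7.4, 100 mM NaCl, 5 mM DTT); compounds displacing dye or blocking filaments lower signal.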
TSHR agonist – agonists of human thyroid stimulating hormone receptor. P16473. HEK293-CNG-TSHR cells (CNG channel as cAMP sensor), membrane potential dye, cAMP. Potency, µM (doses to about 57.1 µM), for the others: at the highest dose activation, most hits filed as activators. hit rate 0.48% among 73,000; active = well fitted activation curve with a large enough effect in the main read-out, with a control signal flat, not every such curve was filed as active; inconclusive = small, poorly fitted or top-dose-only effect, or a change in a side signal; inactive = no such curve, though single readings can be large or run the other way; % of control where 0% means no effect;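 also: the control signal comes from parental cells without the receptor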
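HEK 293 cells stably expressing TSHR and a modified CNG channel, with CNG-only parental cells as counterscreen, were preloaded 60 min at room temperature with membrane potential dye containing 100 uM RO 20-1724. Compound exposure was 30 min, and depolarization was read as fluorescence at 590 nm.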
* = called active by the depositor; ? = inconclusive; nt = no result shown; [ ] = another dose, or the depositor's remark. In the library only some 7.4% were active in any assay of this set; here they are far more common. Unless noted, calls follow the shape of the dose curve; as a rule, active = well fitted curve in the direction sought with a large enough effect; inconclusive = small, poorly fitted or top-dose-only effect, or another doubt; inactive = no such curve, though single readings can be large; an effect the other way counts as inactive or inconclusive. Potency is read from the fitted curve at half-maximal effect.

SMILES | CRE-bla Fsk | ERK AVP inh | HEK293 cAMP ctrl | Tau filament bind | TSHR agonist
Cc1cc2n(n1)C(c1ccc(N(C)C)cc1)Nc1ccccc1-2 (configuration not stated) | 7.94µM* | -13.5% | -16.2% | -5.7% | -3.2%
COc1cc2c(cc1O)CC[C@@H]1[C@@H]2CC[C@@]2(C)[C@H](O)CC[C@H]12 | ? | 2.8% | ? | 2.7% | ?
COc1ccc(NC(=O)Nc2ccc3nccnc3c2)cc1 | ? | -24.8% | -23.9%[11.4 µM] | 3.16µM* | nt
N#CCCn1c(=O)c(CCc2ccccc2)nc2cnc(Nc3ccccc3)nc21 | ? | 18.7% | ? | 108.8% | ?
Cc1nc2ccccc2c(=O)n1/N=C/c1cn(-c2ccccc2)nc1-c1cccs1 | 2.51µM* | ? | 23.2% | 25.2% | 24.4%
COC(OC)[C@@H](C)[C@H](OC)[C@@H](C)[C@H](OC)c1ccccc1 | nt | 7.5%[11.5 µM] | -1.6%[11.4 µM] | nt | -6.4%[11.4 µM]
COC(=O)[C@@]1(Cc2ccccc2)[C@H]2c3cc(C(=O)N4CCCC4)[nH]c3C[C@H]2CN1C(=O)c1ccccc1 | 2µM* | 12.8% | 13.1% | -3.3% | 8.5%
N#Cc1nc(COc2ccc(Cl)cc2)oc1NCc1ccc2c(c1)OCO2 | 11.7% | 5.0% | 10µM* | 7.7% | ?
COc1cc2[nH]c3c(N4CCN(c5ccccn5)CC4)ncnc3c2cc1OC | -7.9% | 25.1µM* | -5.1% | 116.9% | -7.4%
CN(C(=O)c1cc2nc(-c3ccco3)cc(C(F)(F)F)n2n1)C1CCCCC1 | nt | nt | -1.6% | nt | 5.5%
CC(C)[C@@H](CC(=O)N[C@@H]1CCNC[C@H]1C(=O)N[C@H](CC(=O)N[C@@H](CCC(=O)O)CC(=O)O)Cc1c[nH]c2ccccc12)NC(=O)C[C@H](Cc1ccccc1)NC(=O)[C@@H]1CCCC[C@H]1N | -13.7% | nt | 0.9% | -4.7% | 11.0%
Cc1ccc(C)c(/C(=N\N=C(N)N)C2CC2)c1 | 5.3%[7.6 µM] | -15.9%[11.5 µM] | 13.5%[11.4 µM] | -10.3%[11.4 µM] | 2.5%[11.4 µM]
O=C1c2ccccc2-c2ccc(N(Cc3ccc(Br)cc3)Cc3ccc(Br)cc3)cc21 | 0.0%[7.6 µM] | 3.98µM* | 13.6%[11.4 µM] | 0.631µM* | 3.9%[11.4 µM]
COc1ccc(NC(=O)C2CCCN(c3c4c(nc5ncnn35)CCC4)C2)cc1 (configuration not stated) | 13.3% | -13.6% | 4.3% | 4.7% | 3.5%
Cc1nc(C)c(C(=O)Nc2nc3c(C)cccc3s2)o1 | ? | -1.6% | 12.0% | 31.6µM* | 0.9%
CC(C)c1nc2oc3c(NCc4ccccn4)ncnc3c2c2c1COC(C)(C)C2 | ? | -16.7% | 1.3% | 16.2% | -1.4%
CC(=O)OC1CC[C@]2(C)C(CC(OC(C)=O)[C@]3(C)C2CC[C@@]2(C)C(c4ccoc4)OC(=O)C4O[C@]432)C1(C)C (some centres not stated) | nt | 20.2% | nt | nt | nt
CCCOC(=O)c1ccc(Oc2cn[nH]c2-c2ccc(OC)cc2O)cc1 | ? | -22.3% | 4.3% | 12.6µM* | -4.5%
CCCNC(=O)CS(=O)(=O)Cc1nc(-c2cccc(OC)c2)oc1C | -1.1% | -15.0% | 16.3% | -7.9% | 13.1%
O=C(O)C1Nc2c(O)cccc2C2C=CCC12 (configuration not stated) | ? | ? | -15.9% | 12.6µM* | 0.4%
O=C(O)CNCCc1ccccc1 | -0.8%[7.6 µM] | -15.3%[11.5 µM] | -55.7%[11.4 µM] | 3.6%[11.4 µM] | ?
O=C(Nc1cccnc1)c1cnn2c(C(F)F)cc(C3CC3)nc12 | 7.94µM* | ? | -3.6% | -8.9% | 24.9%
COc1ccc2nc(SCC(=O)Nc3ccc(S(=O)(=O)N4CCCC4)cc3)c(C#N)cc2c1 | 8.6% | 0.1% | 3.16µM* | 24.7% | ?
Cc1ccc(-c2csc3ncnc(OCC(=O)NC(=O)NCc4ccco4)c23)cc1 | ? | -0.6% | -6.3%[2.29 µM] | 12.8% | -13.5%
N#CCCn1c(=O)c(-c2ccccc2)nc2cnc(OCc3ccccc3)nc21 | ? | -9.0% | 17.1% | -14.9% | 1.1%
SMILES | CRE-bla Fsk | ERK AVP inh | HEK293 cAMP ctrl | Tau filament bind | TSHR agonist
Cn1c(=O)c2c(nc(N3CCCCC3)n2CCSc2nc3ccccc3s2)n(C)c1=O | 1.6% | 4.2% | ? | 7.3% | ?
Cn1c(-c2ccc(F)cc2)cnc1SCC(=O)Nc1ccccc1N1CCOCC1 | ? | 31.6µM* | ? | 7.0% | ?
Brc1ccc(C2Nc3cccc4cccc(c34)N2)o1 | ? | ? | -4.1% | 10µM* | -16.9%
COc1ccc(CCN2C(=O)c3cccnc3C2=O)cc1OC | 1.4% | 17.7% | 3.5% | -3.6% | -1.9%
COc1ccc2c(=O)c3c(=O)n(Cc4ccco4)c(-c4ccc(C)cc4)nc3oc2c1 | ? | -16.6% | 17.7% | 10µM* | 27.5%
C=CCSc1nnc2c(n1)OC(c1cccnc1)Nc1ccccc1-2 (configuration not stated) | 25.8% | -4.1% | ? | -5.4% | ?
O=c1c2c3nc4ccccc4nc3n(CCN3CCOCC3)c2ncn1CCN1CCOCC1 | 6.9% | -7.6% | 3.5% | 13.2% | -0.9%
CC1Cc2ccccc2N1Cc1nc2scc(-c3cccs3)c2c(=O)[nH]1 (configuration not stated) | ? | -7.9% | -4.1% | 12.6µM* | -7.7%
COc1ncc2nc(-c3cccs3)c(=O)n(Cc3cccs3)c2n1 | 2.51µM* | -2.1% | 4.7%[2.29 µM] | 159.2% | -0.3%
Cc1cc2ccc(OC(=O)c3ccc(N=C(N)N)cc3)cc2oc1=O | -14.6%[7.6 µM] | 1.8%[11.5 µM] | -6.3%[11.4 µM] | -1.8%[11.4 µM] | -0.7%[11.4 µM]
COC(=O)[C@@H]1C[C@H]1[C@@H](NC(=O)c1ccc(Br)cc1)c1ccccc1 | -0.8% | -2.0% | ? | -21.3% | ?
CC(=O)Nc1cccc(C(=O)N2CCN(Cc3ccccc3)CC2)c1 | -9.6% | 7.9% | 0.5% | -9.2% | -0.3%
O=[N+]([O-])c1cccc(C(F)(F)F)c1 | 2.6% | -8.7% | -5.9% | -2.8% | -2.9%
COc1ccc2nc3c(nc2c1)C(=O)c1ccccc1-3 | nt | nt | -4.7% | nt | 2.0%
CCNc1oc(COc2cccc(C)c2)nc1C#N | 2.9% | -8.0% | ? | -1.6% | ?
CCOC(=O)C1=C(C)NC2=C(C(=O)c3ccccc32)C1c1cccnc1 (configuration not stated) | ? | ? | -26.3% | 3.16µM* | -8.3%
O=c1oc2ccccc2n1CCn1c2ccccc2c2nc3ccccc3nc21 | 7.7% | 6.2% | 7.94µM* | -7.8% | ?
CCN1C(=O)[C@H]2[C@H]3[C@H](O)[C@H](O)C/C(=N/O[C@@H](C)CN4CCCCc5nc(C)c(C)cc54)[C@@H]3CC[C@@H]2C1=O | nt | 11.6%[11.5 µM] | -0.1%[11.4 µM] | nt | 5.3%[11.4 µM]
COc1ccccc1CCn1c(=O)c(-c2ccc(F)c(F)c2)nc2cncnc21 | 10µM* | ? | ? | -21.7% | ?
COc1ccc(CC(=O)Nc2ccc(OC)c(NC(=O)c3ccco3)c2)cc1 | -6.0% | -2.5% | 12.8% | -5.3% | -1.7%
COc1cc2c(cc1OC)-c1cc(NC3CCCC3)nc(=O)n1CC2 | 5.01µM* | ? | 2.2% | 9.4% | nt
